Compounds without any hit were thinned out: in the full panel of roughly 83,000, 20% have a hit.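 A percent growth of 40 corresponds to 60% growth inhibition; 0 means no net growth; -100 means all cells died. Active threshold: below 10.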 Calls of active or inactive are those of the source.
Columns and labels:
Assay in all cases: NCI-60 one-dose screen, 48 h (100 = growth as untreated, 0 = no growth, -100 = all killed)
SK-MEL-2 melanoma = settings: 10 µM unless noted
EKVX NSCLC = settings: 10 µM unless noted
SN12C renal = settings: 10 µM unless noted
UO-31 renal = settings: 10 µM unless noted
TK-10 renal = settings: 10 µM unless noted
ACHN renal = settings: 10 µM unless noted
CAKI-1 renal = settings: 10 µM
CCRF-CEM leukemia = settings: 10 µM unless noted
MOLT-4 leukemia = settings: 10 µM unless noted
SR leukemia = settings: 10 µM unless noted
RPMI-8226 leukemia = settings: 10 µM unless noted
OVCAR-8 ovarian = settings: 10 µM unless noted
OVCAR-5 ovarian = settings: 10 µM unless noted
OVCAR-4 ovarian = settings: 10 µM unless noted
SK-OV-3 ovarian = settings: 10 µM unless noted
IGROV1 ovarian = settings: 10 µM unless noted
OVCAR-3 ovarian = settings: 10 µM unless noted
HS 578T breast = settings: 10 µM unless noted
NCI/ADR-RES ovarian = settings: 10 µM unless noted

Measured: growth

CCCCCCNC(=O)Oc1ccc(/C(=C(\C)c2ccc(Cl)cc2)c2ccc(OCCN(C)C)cc2)cc1
inactive: SK-MEL-2 melanoma 98% | EKVX NSCLC 60.5% | SN12C renal 69.9% | UO-31 renal 43.6% | TK-10 renal 88.9% | ACHN renal 71.5% | CAKI-1 renal 70.4% | CCRF-CEM leukemia 36% | MOLT-4 leukemia 13.4% | OVCAR-8 ovarian 84.8% | OVCAR-5 ovarian 78.1% | OVCAR-4 ovarian 74.5% | SK-OV-3 ovarian 94.4% | IGROV1 ovarian 44.7% | OVCAR-3 ovarian 66.4% | HS 578T breast 80.6% | NCI/ADR-RES ovarian 62.9%
active: SR leukemia 2% | RPMI-8226 leukemia -11.6%

COc1cc(C(=O)C[n+]2ccc3ccccc3c2)cc(OC)c1OC
inactive: SK-MEL-2 melanoma 102% | EKVX NSCLC 98.6% | SN12C renal 90.4% | UO-31 renal 94.2% | TK-10 renal 112% | ACHN renal 106% | CAKI-1 renal 92.6% | CCRF-CEM leukemia 97% | MOLT-4 leukemia 106% | SR leukemia 102% | RPMI-8226 leukemia 111% | OVCAR-8 ovarian 100% | OVCAR-5 ovarian 102% | OVCAR-4 ovarian 104% | SK-OV-3 ovarian 97.1% | IGROV1 ovarian 95.8% | OVCAR-3 ovarian 105% | HS 578T breast 94% | NCI/ADR-RES ovarian 101%

N#C/C(=C\c1ccc(Cl)cc1Cl)C(N)=O
inactive: SK-MEL-2 melanoma 106% | EKVX NSCLC 105% | SN12C renal 98.3% | UO-31 renal 94.4% | TK-10 renal 102% | ACHN renal 101% | CAKI-1 renal 90.8% | CCRF-CEM leukemia 89.7% | MOLT-4 leukemia 109% | SR leukemia 80.5% | RPMI-8226 leukemia 111% | OVCAR-8 ovarian 106% | OVCAR-5 ovarian 99.7% | OVCAR-4 ovarian 107% | SK-OV-3 ovarian 107% | OVCAR-3 ovarian 109% | HS 578T breast 99% | NCI/ADR-RES ovarian 107%

CCOc1c(C#N)c(Nc2ccc(S(N)(=O)=O)cc2)c(C#N)c2nnc(C)n12
inactive: SK-MEL-2 melanoma 101% | EKVX NSCLC 90.5% | SN12C renal 98.1% | UO-31 renal 78.4% | TK-10 renal 125% | ACHN renal 90.2% | CAKI-1 renal 88.7% | CCRF-CEM leukemia 104% | MOLT-4 leukemia 104% | SR leukemia 100% | RPMI-8226 leukemia 107% | OVCAR-8 ovarian 99.4% | OVCAR-5 ovarian 107% | OVCAR-4 ovarian 117% | SK-OV-3 ovarian 102% | IGROV1 ovarian 101% | OVCAR-3 ovarian 114% | HS 578T breast 102% | NCI/ADR-RES ovarian 105%

IP(CCCSc1n(Cc2ccc3ccccc3c2)c(-c2ccccc2)c(-c2ccccc2)[n+]1Cc1ccc2ccccc2c1)(c1ccccc1)(c1ccccc1)c1ccccc1
inactive: EKVX NSCLC 32% | SN12C renal 57% | UO-31 renal 70.1% | TK-10 renal 66.9% | ACHN renal 87.9% | CAKI-1 renal 77.6% | CCRF-CEM leukemia 32.5% | MOLT-4 leukemia 46.7% | RPMI-8226 leukemia 14.8% | OVCAR-8 ovarian 38.6% | OVCAR-5 ovarian 58.5% | OVCAR-4 ovarian 23.2% | SK-OV-3 ovarian 29.4% | HS 578T breast 67.1% | NCI/ADR-RES ovarian 94.1%
active: SK-MEL-2 melanoma 2.52% | SR leukemia 5.94% | OVCAR-3 ovarian 8.3%

CN(c1ccc(Br)cc1)S(=O)(=O)c1ccc(-c2cnc(C3CC3)o2)cc1
inactive: SK-MEL-2 melanoma 69.5% | EKVX NSCLC 43.1% | SN12C renal 30.2% | UO-31 renal 44.4% | TK-10 renal 87.6% | ACHN renal 38.9% | CAKI-1 renal 36.9% | CCRF-CEM leukemia 18% | MOLT-4 leukemia 23.5% | SR leukemia 34.4% | RPMI-8226 leukemia 15.9% | OVCAR-8 ovarian 33.2% | OVCAR-5 ovarian 46.7% | OVCAR-4 ovarian 70.1% | SK-OV-3 ovarian 73.7% | IGROV1 ovarian 29.9% | HS 578T breast 35.8%
active: NCI/ADR-RES ovarian 2.5%

CCNC(=O)Oc1ccc(/C(=C(/C)c2ccc(Cl)cc2)c2ccc(OCCN(C)C)cc2)cc1
inactive: SK-MEL-2 melanoma 98% | EKVX NSCLC 72.1% | SN12C renal 77.8% | UO-31 renal 61.7% | TK-10 renal 92% | ACHN renal 91.4% | CAKI-1 renal 73.4% | CCRF-CEM leukemia 66.7% | MOLT-4 leukemia 50.4% | SR leukemia 42.4% | RPMI-8226 leukemia 19.3% | OVCAR-8 ovarian 87.9% | OVCAR-5 ovarian 84.9% | OVCAR-4 ovarian 71.6% | SK-OV-3 ovarian 94.2% | IGROV1 ovarian 64.4% | OVCAR-3 ovarian 77.8% | HS 578T breast 80.8% | NCI/ADR-RES ovarian 74.9%

C#CCOc1ccc(C(Nc2cc(Cl)ccc2Cl)c2nnnn2C2CCCCC2)cc1 (centres undefined)
inactive: SK-MEL-2 melanoma 95% | SN12C renal 91.4% | UO-31 renal 62.5% | TK-10 renal 90.8% | ACHN renal 92% | CAKI-1 renal 44.4% | CCRF-CEM leukemia 85.8% | MOLT-4 leukemia 68.1% | SR leukemia 87.6% | RPMI-8226 leukemia 81.1% | OVCAR-8 ovarian 91.3% | OVCAR-5 ovarian 93.1% | OVCAR-4 ovarian 93.3% | SK-OV-3 ovarian 100% | IGROV1 ovarian 80.4% | OVCAR-3 ovarian 95.6% | HS 578T breast 87.4% | NCI/ADR-RES ovarian 80.2%
active: EKVX NSCLC -8.05%

NC(=O)C(=Cc1ccc(Cl)cc1)C(N)=O
inactive: SK-MEL-2 melanoma 87.3% | EKVX NSCLC 59.8% | SN12C renal 45.3% | UO-31 renal 57.6% | TK-10 renal 67.9% | ACHN renal 59.4% | CAKI-1 renal 49.2% | CCRF-CEM leukemia 57% | MOLT-4 leukemia 74.6% | SR leukemia 53.3% | RPMI-8226 leukemia 41.9% | OVCAR-8 ovarian 65.6% | OVCAR-5 ovarian 78.2% | OVCAR-4 ovarian 62.3% | SK-OV-3 ovarian 117% | IGROV1 ovarian 59.1% | OVCAR-3 ovarian 52% | HS 578T breast 89.7% | NCI/ADR-RES ovarian 57.1%

N#Cc1c(NC(=O)c2ccc(F)c(Cl)c2)sc2c1CCC(=O)C2
active: SN12C renal 4.43% | UO-31 renal -99% | ACHN renal -98.8% | CAKI-1 renal -67% | CCRF-CEM leukemia 8.21% | MOLT-4 leukemia 3.13% | SR leukemia 0.0131% | RPMI-8226 leukemia 0.133% | OVCAR-5 ovarian -14.6% | OVCAR-4 ovarian -52% | IGROV1 ovarian -25.7% | OVCAR-3 ovarian -47.3% | HS 578T breast -2.33% | NCI/ADR-RES ovarian -11.8%
inactive: SK-MEL-2 melanoma 18.3% | EKVX NSCLC 13.1% | TK-10 renal 15.3% | OVCAR-8 ovarian 16.6% | SK-OV-3 ovarian 25.8%

COc1ccc(-c2cc(-c3ccc(Cl)cc3)nc3nc(N)nn23)cc1
inactive: SK-MEL-2 melanoma 103% | EKVX NSCLC 99.3% | SN12C renal 97.6% | UO-31 renal 81% | TK-10 renal 93.2% | ACHN renal 96.3% | CAKI-1 renal 83.7% | CCRF-CEM leukemia 95% | MOLT-4 leukemia 89% | SR leukemia 93.6% | RPMI-8226 leukemia 108% | OVCAR-8 ovarian 99.1% | OVCAR-5 ovarian 101% | OVCAR-4 ovarian 102% | SK-OV-3 ovarian 119% | IGROV1 ovarian 98.2% | OVCAR-3 ovarian 110% | HS 578T breast 109% | NCI/ADR-RES ovarian 102%

COc1ccccc1/C=C/C(=O)c1nnn(-c2ccc(C(=O)O)cc2)c1C
inactive: SK-MEL-2 melanoma 98.6% | EKVX NSCLC 87.2% | SN12C renal 84.1% | UO-31 renal 87.6% | TK-10 renal 117% | ACHN renal 94% | CAKI-1 renal 96% | CCRF-CEM leukemia 63.9% | MOLT-4 leukemia 94.4% | SR leukemia 67% | RPMI-8226 leukemia 90.4% | OVCAR-8 ovarian 91.6% | OVCAR-5 ovarian 113% | OVCAR-4 ovarian 101% | SK-OV-3 ovarian 106% | IGROV1 ovarian 90.4% | OVCAR-3 ovarian 89.2% | HS 578T breast 106% | NCI/ADR-RES ovarian 93.5%

C/C(=N/Nc1nc(N/N=C(/C)c2ccc([N+](=O)[O-])cc2)nc(N2CCOCC2)n1)c1ccc([N+](=O)[O-])cc1
inactive: SK-MEL-2 melanoma 96.4% | EKVX NSCLC 68.1% | SN12C renal 73.7% | UO-31 renal 80.8% | TK-10 renal 127% | ACHN renal 66.1% | CAKI-1 renal 77.9% | CCRF-CEM leukemia 61.6% | MOLT-4 leukemia 78.9% | SR leukemia 113% | RPMI-8226 leukemia 64.7% | OVCAR-8 ovarian 63.6% | OVCAR-5 ovarian 95.5% | OVCAR-4 ovarian 77.6% | IGROV1 ovarian 93.8% | OVCAR-3 ovarian 88.4% | HS 578T breast 78.7% | NCI/ADR-RES ovarian 68.7%

C#CCOc1ccc(C(Nc2ccc(Cl)cc2)c2nnnn2C2CCCCC2)cc1 (centres undefined)
inactive: SK-MEL-2 melanoma 91.4% | EKVX NSCLC 53.9% | SN12C renal 85.9% | UO-31 renal 64.9% | TK-10 renal 95% | ACHN renal 96.2% | CAKI-1 renal 50.3% | CCRF-CEM leukemia 91% | MOLT-4 leukemia 72.5% | SR leukemia 81% | RPMI-8226 leukemia 76.9% | OVCAR-8 ovarian 93.5% | OVCAR-5 ovarian 85.5% | OVCAR-4 ovarian 82.6% | SK-OV-3 ovarian 98.2% | IGROV1 ovarian 84.3% | HS 578T breast 79.9% | NCI/ADR-RES ovarian 76.6%

CC(=O)c1ccc(NC(=O)COc2ccc(C3SCC(=O)N3c3ccc(Br)cc3)cc2)cc1 (centres undefined)
inactive: SK-MEL-2 melanoma 96.2% | EKVX NSCLC 94.4% | SN12C renal 95.1% | UO-31 renal 84.2% | TK-10 renal 103% | ACHN renal 97.6% | CAKI-1 renal 89.2% | CCRF-CEM leukemia 89.9% | MOLT-4 leukemia 96.8% | SR leukemia 77% | RPMI-8226 leukemia 89.6% | OVCAR-8 ovarian 97.5% | OVCAR-5 ovarian 102% | OVCAR-4 ovarian 103% | SK-OV-3 ovarian 105% | IGROV1 ovarian 89.7% | OVCAR-3 ovarian 121% | HS 578T breast 100% | NCI/ADR-RES ovarian 92.6%

CC(c1ccccc1)N1C(=O)/C(=C/c2csc(C#N)n2)SC1=S (centres undefined)
inactive: SK-MEL-2 melanoma 96.2% | EKVX NSCLC 98.5% | SN12C renal 93.3% | UO-31 renal 64.8% | TK-10 renal 119% | ACHN renal 87% | CAKI-1 renal 84.9% | CCRF-CEM leukemia 10.5% | MOLT-4 leukemia 36.5% | SR leukemia 48.9% | RPMI-8226 leukemia 41.8% | OVCAR-8 ovarian 93.4% | OVCAR-5 ovarian 107% | OVCAR-4 ovarian 98.1% | SK-OV-3 ovarian 108% | IGROV1 ovarian 90.9% | OVCAR-3 ovarian 55.5% | HS 578T breast 103% | NCI/ADR-RES ovarian 97.5%
